Among all 2,300 compounds or so, about 330 (14%) showed activity.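 How the source made its calls: active = median modified Z-score above 1.96; inactive = 1.96 or below.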 Only a sample is shown.
Tested on: HepG2 Srxn1-GFP reporter cells (+30 nM CDDO-Me)
Test: Srxn1-GFP intensity median modified Z-score relative to plate median; higher = stronger NRF2 / oxidative stress reporter activation, active = hit call of the paper
Details: 10 µM; exposure time: 24h
How it was run: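 HepG2 Srxn1-GFP BAC reporter cells were seeded at 20,000 per well in 96-well plates and co-exposed for 24 h to compound at 10 μM and an NRF2 activator at 30 nM, with DMSO at ≤0.1%, in three replicate plates. Cells were fixed with formaldehyde, stained with Hoechst and imaged by confocal microscopy, and cytoplasmic GFP was measured per cell, with images holding under 100 cells discarded. The reported value is the median over replicates of each plate's modified Z-score of GFP intensity. For this score, scaling used 1.4826 × median absolute deviation.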

Compound	Srxn1-GFP intensity median modified Z-score
CC(C)CCCC(C)[C@H]1CCC2C3CC=C4C[C@@H](OC(=O)c5ccccc5)CC[C@]4(C)C3CC[C@@]21C (stereo not given in full) [euspeclibcmpd2185]	-0.487 (inactive)
COC(=O)C1CCN(C(=O)C(OC(=O)C2CCC(=O)NC2)C(C)C)CC1 (stereo not given)	0.378 (inactive)
O=c1[nH]cnc2[nH]cnc12 [euspeclibcmpd1584]	0.249 (inactive)
CC[C@H]1OC(=O)C(C)[C@@H](O[C@H]2C[C@@](C)(OC)[C@@H](O)[C@H](C)O2)[C@H](C)[C@@H](O[C@@H]2O[C@H](C)C[C@H](N(C)C)[C@H]2O)[C@](C)(O)C[C@@H](C)CN(C)[C@H](C)[C@@H](O)[C@]1(C)O (stereo not given in full) [euspeclibcmpd690]	1.41 (inactive)
CC(=O)Oc1cccc(O)c1 [euspeclibcmpd584]	0.144 (inactive)
OC[C@H]1O[C@H](O[C@H]2[C@H](O)[C@@H](O)[C@H](O)O[C@@H]2CO)[C@H](O)[C@@H](O)[C@@H]1O [euspeclibcmpd2088]	-0.629 (inactive)
CC(CCc1ccc(O)cc1)NCC(O)c1ccc(O)cc1 (stereo not drawn) [euspeclibcmpd467]	0.894 (inactive)
CCC(C)[C@H]1O[C@]2(C=C[C@@H]1C)C[C@@H]1C[C@@H](C/C=C(\C)[C@@H](OC3C[C@H](OC)C(O[C@H]4C[C@H](OC)[C@@H](NC(C)=O)[C@H](C)O4)[C@H](C)O3)[C@@H](C)/C=C/C=C3\CO[C@@H]4[C@H](O)C(C)=CC(C(=O)O1)[C@]34O)O2 (stereo not given in full) [euspeclibcmpd495]	0.588 (inactive)
Cc1cc(O)c(C=O)c2c1C(=O)Oc1c(C)c(O)c3c(O)oc(O)c3c1O2 [euspeclibcmpd2409]	0.591 (inactive)
CC1(C)CCC[C@]2(C)[C@H]3CC(=O)O[C@]3(C)CC[C@@H]12 [euspeclibcmpd1513]	11.6 (active)
O=C(O)CCNC(=O)c1ccc(N=Nc2ccc(O)c(C(=O)O)c2)cc1 [euspeclibcmpd2245]	-0.361 (inactive)
CC1OC(O[C@H]2/C=C/C=C/C=C/C=C/C=C/C=C/C=C/[C@H](C)[C@@H](O)[C@@H](C)[C@H](C)OC(=O)CC(O)CC(O)CCC(O)C(O)CC(O)C[C@]3(O)C[C@H](O)C(C(=O)O)C(C2)O3)C(O)[C@H](N)C1O (stereo not given in full) [euspeclibcmpd24]	1.97 (active)
CO[C@@]1(NC(=O)CSCC#N)C(=O)N2C(C(=O)O)=C(CSc3nnnn3C)CSC21 (stereo not given in full) [euspeclibcmpd2252]	1.04 (inactive)
N#Cc1ccc2[nH]cc(CCCCN3CCN(c4ccc5oc(C(N)=O)cc5c4)CC3)c2c1 [euspeclibcmpd2178]	0.321 (inactive)
CCC(C)C(=N)C1NC(C(=O)NC(CC(C)C)C(=O)NC(CCC(=O)O)C(=O)NC(C(=O)NCCCCC2NC(=O)C(CC(N)=O)NC(=O)C(CC(=O)O)NC(=O)C(Cc3c[nH]cn3)NC(=O)C(Cc3ccccc3)NC(=O)C(C(C)CC)NC(=O)C(CCCN)NC2=O)C(C)CC)CS1 (stereo not drawn) [euspeclibcmpd30]	-0.458 (inactive)
O=C1CC(=O)c2ccccc2C1=O [euspeclibcmpd1562]	9.54 (active)
CCC(C)C1NC(=O)C(CCNCS(=O)(=O)O)NC(=O)C(NC(=O)C(CCNCS(=O)(=O)O)NC(=O)C(NC(=O)C(CCNCS(=O)(=O)O)NC(=O)CCCCC(C)C)C(C)O)CCNC(=O)C(C(C)O)NC(=O)C(CCNCS(=O)(=O)O)NC(=O)C(CCNCS(=O)(=O)O)NC(=O)C(C(C)CC)NC1=O (stereo not given) [euspeclibcmpd2131]	0.0847 (inactive)
COc1cc(C)c(C(=O)O)c(O)c1 [euspeclibcmpd2356]	-0.209 (inactive)
CC(=O)OCC(=O)[C@@]12N=C(C)O[C@@H]1CC1C3CC=C4CC(=O)C=C[C@]4(C)C3[C@@H](O)C[C@@]12C (stereo not given in full) [euspeclibcmpd781]	-0.377 (inactive)
CN1CCC(=C2c3ccccc3CCc3sccc32)CC1 [euspeclibcmpd488]	0.0303 (inactive)
COc1ccc(C(=O)CC(=O)O)c2c1C=CC(C)(C)O2 [euspeclibcmpd1976]	-0.441 (inactive)
CC(=O)O[C@H]1C[C@@H](OC(C)=O)C(C)(C)C2CC(=O)[C@]3(C)C(CC[C@@]4(C)C(C(=O)O)OC(=O)C5OC543)[C@]21C (stereo not given in full) [euspeclibcmpd1389]	-0.386 (inactive)
COc1cc(C(=O)O)cc(OC)c1O [euspeclibcmpd1648]	0.178 (inactive)
COc1cc(C(=O)O)cc(OC)c1O	1.18 (inactive)
Cc1cc(=O)n(-c2ccccc2)[nH]1 [euspeclibcmpd1143]	-0.434 (inactive)
Cn1cc(O)[nH]c1=N [euspeclibcmpd1004]	-0.153 (inactive)
O=c1cc(-c2ccccc2)oc2cc(O)ccc12 [euspeclibcmpd1489]	-0.269 (inactive)
COc1cc2oc3cc(OC)c(OC)c(CC=C(C)C)c3c(=O)c2c(OC)c1CC=C(C)C [euspeclibcmpd1951]	13.2 (active)

Compound	Srxn1-GFP intensity median modified Z-score
CC=CC1=C(C(=O)O)N2C(=O)C(NC(=O)C(N)c3ccc(O)cc3)C2SC1 (stereo not given) [euspeclibcmpd754]	0.0492 (inactive)
CCCOc1cc(N)ccc1C(=O)OCCN(CC)CC [euspeclibcmpd379]	0.431 (inactive)
O=C(O)c1ccccc1Nc1cccc(C(F)(F)F)c1 [euspeclibcmpd370]	2.94 (active)
Cc1c[nH]c(=NC(=O)C2C(=O)c3ccccc3S(=O)(=O)N2C)s1 (stereo not given) [euspeclibcmpd2190]	-0.367 (inactive)
C[C@@H]1CC[C@H]2C(C)(C)C3CC12CC[C@@]3(C)O (stereo partly drawn) [euspeclibcmpd1468]	-0.304 (inactive)
CCc1oc2ccccc2c1C(=O)c1cc(Br)c(O)c(Br)c1 [euspeclibcmpd888]	2.7 (active)
CC(=O)[C@@]1(O)CCC2C3CC=C4CC(=O)CC[C@]4(C)C3CC[C@@]21C (stereo not given in full) [euspeclibcmpd1279]	-0.195 (inactive)
O=C(Nc1ccccc1)OCC(CN1CCCCC1)OC(=O)Nc1ccccc1 (stereo not given) [euspeclibcmpd499]	-0.575 (inactive)
c1ccc2c(CC3=NCCN3)cccc2c1 [euspeclibcmpd204]	-0.697 (inactive)
CN(C)CCC=C1c2ccccc2CCc2ccccc21 [euspeclibcmpd21]	0.287 (inactive)
CC(O)CN(CCN(CC(C)O)CC(C)O)CC(C)O (stereo not drawn) [euspeclibcmpd990]	-0.227 (inactive)
COc1ccc2c(c1)c(CC(=O)OC/C=C/Cl)c(C)n2C(=O)c1ccc(Cl)cc1	0.367 (inactive)
Nc1ccc(S(=O)(=O)N=c2ccc(Cl)n[nH]2)cc1 [euspeclibcmpd398]	-0.684 (inactive)
COc1ccccc1N1CCN(CCCNc2cc(=O)n(C)c(=O)n2C)CC1 [euspeclibcmpd1121]	-0.334 (inactive)
CC(=O)c1ccc(O[C@@H]2O[C@H](CO)[C@H](O)[C@H](O)[C@H]2O)cc1	1.43 (inactive)
CC(C)C1=CC2=CCC3[C@](C)(CCC[C@]3(C)C(=O)O)C2CC1 (stereo not given in full) [euspeclibcmpd1332]	-0.234 (inactive)
CC(=O)O[C@]1(C)CC[C@@]23CC1C(C)(C)[C@@H]2CC[C@H]3C [euspeclibcmpd1510]	3.58 (active)
CC[C@H](CCC(C)[C@H]1CCC2C3CCC4C[C@@H](O)CC[C@]4(C)C3CC[C@@]21C)C(C)C (stereo not given in full) [euspeclibcmpd1543]	-0.389 (inactive)
O=C(O)c1cc(N=Nc2ccc(S(=O)(=O)N=c3cccc[nH]3)cc2)ccc1O [euspeclibcmpd280]	-0.614 (inactive)
COC1CC2CCC(C)C(O)(O2)C(=O)C(=O)N2CCCCC2C(=O)OC(C(C)CC2CCC(O)C(OC)C2)CC(=O)/C(C)=C/C(C)C(O)C(OC)C(=O)C(C)CC(C)/C=C/C=C/C=C/1C (stereo not given) [euspeclibcmpd645]	2.8 (active)
CN[C@@H]1[C@H](OC2[C@H](O[C@H]3[C@H](O)[C@@H](O)[C@H](N=C(N)N)[C@@H](O)[C@@H]3N=C(N)N)O[C@@H](C)[C@]2(O)C=O)O[C@@H](CO)[C@H](O)[C@H]1O (stereo not given in full) [euspeclibcmpd270]	-0.445 (inactive)
CC(=O)C12OC(C)(c3ccccc3)OC1CC1C3CC=C4CC(=O)CCC4(C)C3CCC12C (stereo not given) [euspeclibcmpd1961]	5.88 (active)
COc1ccc(-c2coc3c4c(c(CC=C(C)C)c(O)c3c2=O)OC(C)(C)C=C4)cc1OC [euspeclibcmpd2204]	-0.479 (inactive)
O=c1c(O)cccc2cc(O)c(O)c(O)c12 [euspeclibcmpd1723]	-0.877 (inactive)
CC1CCC2[C@@]3(C)C=CC(=O)C(C)(C)C3CC3OC(=O)C(=O)C1[C@]32C (stereo not given in full) [euspeclibcmpd1535]	9.38 (active)
N#CCSc1nnc(-c2ccc(Br)cc2)n1C1CCCCC1	1.88 (inactive)
NC[C@H]1O[C@H](O[C@H]2[C@H](O)[C@@H](O[C@H]3O[C@H](CO)[C@@H](O)[C@H](N)[C@H]3O)[C@H](N)C[C@@H]2N)[C@H](N)[C@@H](O)[C@@H]1O [euspeclibcmpd351]	0.19 (inactive)
